# Source: PubChem BioAssay (NCATS)
# Inconclusive results are not listed. A call without a number means that no potency is given here. Active and inactive are the calls of the source. Calls come from the whole dose curve; as a rule, active = well fitted inhibition curve with a large enough effect; inconclusive = small, poorly fitted or top-dose-only effect; inactive = no such curve, though single readings can be large or run the other way.
# Target: Retinaldehyde dehydrogenase 3 (Homo sapiens) (UniProt P47895)
# Test: qHTS for Inhibitors of the Aldehyde Dehydrogenase Family (ALDH1A3) Primary screen (AID 2061315)
# Details: ALDH inhibition qHTS; series mostly up to 56 µM
row,SMILES,Potency
1,C=CC(C)(O)C(O)CC1C(C)(O)C(O)C(O)C2C(C)(C)CCCC21C (stereo not drawn),inactive
2,OC[C@H]1O[C@@H](OCc2ccccc2)[C@H](O[C@@H]2OC[C@@H](O)[C@H](O)[C@H]2O)[C@@H](O)[C@@H]1O,inactive
3,CCCO[C@@H]1O[C@H](CO)[C@@H](O)[C@H](O)[C@H]1O[C@@H]1OC[C@@H](O)[C@H](O)[C@H]1O,inactive
4,C/C=C(\C)C(=O)O[C@H]1[C@@H](O[C@]2(COC(=O)CC(C)C)O[C@H](COC(=O)C(C)CC)[C@@H](OC(C)=O)[C@@H]2O)O[C@H](COC(C)=O)[C@@H](O)[C@@H]1O (stereo partly drawn),inactive
5,O=C(/C=C/c1ccc(O)cc1)OC[C@@]1(O)C=C[C@@H]2C(C(=O)O)=CO[C@@H](O[C@@H]3O[C@H](CO)[C@@H](O)[C@H](O)[C@H]3O)[C@@H]21,inactive
6,COC(=O)C(Cc1ccccc1)NC(=O)c1ccccc1 (stereo not drawn),inactive
7,NC(N)=NC(=O)c1cnn(-c2cccc3ncccc23)c1C1CC1,inactive
8,COC(=O)c1cc(Br)cnc1N1CCC(NC2CCCCC2)C(O)C1 (stereo not drawn),inactive
9,C=C1CC2OC(=O)C(COC)C2C(OC(=O)/C(C)=C\C)CC2(C)OC1=CC2=O (stereo not drawn),inactive
10,CC(=O)O[C@@H](CO[C@@H]1O[C@H](CO)[C@H](O)[C@H](O)[C@H]1O)[C@]1(C)C=C2CC[C@@H]3C(C)(C)[C@@H](O)CC[C@@]3(C)[C@@H]2CC1,inactive
11,O=C(O)c1ccnc(-c2cc(C(=O)NCCc3ccccc3)ccn2)c1,inactive
12,COc1cc(C(=O)NC2CCN(C)CC2)ccc1Nc1ncc2c(n1)N(C1CCCC1)CC(F)(F)C(=O)N2C,inactive
13,CCCCS(=O)(=O)Nc1ncnc(OCCOc2ncc(Br)cn2)c1-c1ccc(Br)cc1,inactive
